Reference: PubChem BioAssay
Activity calls are given as the source filed them.

Assay: yeast growth modulation, basal conditions, primary screen, YJM789 clinical isolate, OD600, 24 h (AID 1089);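 note: growth of clinical yeast isolate S. cerevisiae YJM 789 seeded 1000 cells per well; test concentration not given here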
Settings: S. cerevisiae YJM789 growth, higher = more signal, called active from +8 up or from −8 down
With CCCCC(=O)N(Cc1ccccc1F)[C@@H]1CC(C(=O)NCCO)=C[C@H](Oc2c(I)cc(CO)cc2OC)[C@H]1O the z-score was 0.41 (inactive). In the case of COc1ccc([Si](C)(C)[C@H]2[C@H](CCO)O[C@@]3(C(=O)N(Cc4cccc(N5C(=O)c6cccc7cccc5c67)c4)c4ccccc43)[C@@H]2C)cc1, the z-score is reported as 2.05 (inactive). In the case of CC(C)C(CO)N1C(=O)[C@@H]2[C@H]3C(=O)OCC=C[C@H]3OC23C=CCN(c2ccc4ccccc4c2)C(=O)[C@@H]13 (some centres not stated), the z-score is reported as 0.523 (inactive). In the case of CCOC(=O)C[C@H]1[C@H](OC(=O)c2ccccc2-c2ccccc2)[C@@H](NC(=O)c2ccc(-c3ccccc3)cc2)c2cc(OCCCO)ccc2N1C(=O)c1ccccc1, the z-score is reported as 0.742 (inactive). For CN(C)CCCC[C@@H]1NC(=O)[C@@H]2C[C@H](C(=O)NCCCCCCN)[C@H](c3ccc(O)cc3)N2C1=O, the z-score was 0.377 (inactive). For CN1C(=O)C2C(C1=O)C1C=C(c3ccc(CO)cc3)C2C(C2CC2)N1Cc1sc2ccccc2c1Cl (configuration not stated), the z-score was 0.654 (inactive). In the case of O=C1C2C=CC(C(O)c3ccc(B(O)O)cc3)N(Nc3ccc([N+](=O)[O-])cc3)C2C(=O)N1c1ccccc1 (configuration not stated), the z-score is reported as -26.5 (active). In the case of CCCNC(=O)[C@@]1(C)c2ccccc2C(=O)N(Cc2ccc(OC(F)(F)F)cc2)[C@H]1c1ccc(CO)cc1, the z-score is reported as -0.446 (inactive). For [N-]=[N+]=NCc1ccccc1[C@H]1OC(c2ccc(OCCCO)cc2)=N[C@@]1(Cc1ccccc1)C(=O)O, the z-score was -0.36 (inactive). In the case of CCCC[C@@H]1C[C@H]1[C@@H](NC(=O)c1ccccc1)c1ccc(-c2ccccc2)cc1, the z-score is reported as -2.02 (inactive). In the case of C=C(CCCC)/C(=C/C[C@H](OC(C)=O)c1ccc(CO)o1)c1cc(C(=O)OC)ccc1OC, the z-score is reported as 1.02 (inactive). With COc1ccc([Si](C)(C)[C@@H]2[C@@H](CC(=O)N3Cc4ccccc4C[C@H]3CO)O[C@]3(C(=O)N(Cc4cccc(N5C(=O)COc6ccccc65)c4)c4ccccc43)[C@H]2C)cc1 the z-score was -1.38 (inactive). For C=C(C)[C@@H]1CC=C(C(O)C2C=CC3C(=O)N(Cc4ccccc4)C(=O)C3N2n2cnnc2)CC1 (some centres not stated), the z-score was -0.542 (inactive). For C=C(C(=O)CC[C@@H](OC(C)=O)c1ccc(OCCO)cc1)C(C)C, the z-score was -1.33 (inactive). For COc1ccc(C(=O)Nc2cccc(CN3C(=O)[C@@]4(O[C@@H](CC(=O)N5Cc6ccccc6C[C@H]5CO)[C@H]([Si](C)(C)c5ccc(OC)cc5)[C@H]4C)c4ccccc43)c2)cc1, the z-score was -1.26 (inactive). In the case of CC[C@@H]1C=C(C(=O)O)[C@H](c2ccc(C(C)C)cc2)N1S(=O)(=O)c1ccc(C)cc1, the z-score is reported as -0.921 (inactive). In the case of [N-]=[N+]=NCc1ccccc1C[C@]1(C(=O)NCC(O)CO)COC(c2ccc(OCCCO)cc2)=N1 (some centres not stated), the z-score is reported as -0.319 (inactive). With [N-]=[N+]=Nc1ccccc1[C@@H]1OC(c2ccc(OCCCO)cc2)=N[C@]1(CCS(=O)(=O)c1ccccc1)C(=O)N1CCCCC1 the z-score was 0.436 (inactive). In the case of O=C1OCCC/C=C\[C@H]2OC34C=CCN(Cn5nnc6ccccc65)C(=O)[C@H]3N(CCCO)C(=O)[C@@H]4C12 (some centres not stated), the z-score is reported as -0.57 (inactive). For C=CCC(OC(C)=O)[C@@H]1[C@@H](N(Cc2cc3ccccc3o2)C(=O)c2cccc3ccccc23)c2cc(OCCCO)ccc2N1C(=O)Cc1ccc(OC)cc1 (some centres not stated), the z-score was -0.0559 (inactive). With Cc1ccc(N2C(=O)c3ccccc3[C@@H](C(=O)NCC(C)C)[C@@H]2c2ccc(CO)cc2)nc1 the z-score was 0.229 (inactive). In the case of COCCOC(=O)N1C(=O)[C@@]2(c3ccccc31)[C@H](c1ccc(O)cc1)N1[C@H](c3ccccc3)[C@H](c3ccccc3)OC(=O)[C@H]1[C@@H]2C(N)=O, the z-score is reported as 0.396 (inactive). With CN(C)CCCC[C@@H]1NC(=O)[C@@H]2C[C@H](C(=O)NCCCCCN)[C@H](c3ccc(O)cc3)N2C1=O the z-score was 0.212 (inactive). For COCCOC(=O)N1C(=O)[C@@]2(c3cc(C#CCCO)ccc31)[C@H](C(=O)NC[C@H](O)c1ccccc1)[C@H]1C(=O)O[C@H](c3ccccc3)[C@H](c3ccccc3)N1[C@@H]2c1ccc(OCCO)cc1, the z-score was 1.23 (inactive). With O=C1C2C=CC(C(O)C3CC=CCC3)N(n3cnnc3)C2C(=O)N1Cc1ccccc1 (configuration not stated) the z-score was -0.504 (inactive). With CC(C)C(O)C1C=CC2C(=O)N(C)C(=O)C2N1N1CCCCC1 (configuration not stated) the z-score was 0.252 (inactive). For COC(=O)[C@@]1(Cc2ccc(F)cc2)[C@H]2c3cc(C(=O)N4CCCC4)n(CCc4ccc(OC)c(Br)c4)c3C[C@H]2CN1C(=O)c1ccccc1, the z-score was 0.0318 (inactive).
